Lassa entry inh: qHTS for Inhibitors of binding or entry into cells for Lassa Virus | Lassa virus pseudotype entry inhibition, cell reporter | Potency, µM (titrated, usually from 37.9 µM), without a hit: at the top dose activity change, negative = inhibition, usual class: inhibitors | actives 1.2% (n = 300,000) | AID 540256, 2011; calls by dose curve; tested in HEK293 cells; also: nearly all actives have a fitted effect of over 50% in size
RE007 growth inh: qHTS Assay for Inhibitors of the HIV-1 protein Vpr. S. pombe RE007 Vpr strain, BacTiter-Glo ATP luminescence, 24 h. Potency, µM (highest dose often 92.2 µM), inactives show top-dose activity change, negative = less growth, actives largely listed as inhibitors. actives 0.21% (n = 360,000); active = well fitted falling curve with a large enough effect; inconclusive = small, poorly fitted or top-dose-only effect; inactive = no such curve, though single readings can be large or run the other way; also: nearly all actives have a fitted effect of over 50% in size
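Fission yeast RE007 carrying one integrated HIV-1 vpr copy, seeded at OD 0.01 in PMG+AL medium with 23 nL pinned compound. Grown 24 h at 30 degrees; viability read by BacTiter-Glo luminescence after 5 min.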
FMDV inh: High Throughput Screening for Foot and Mouth Disease Virus Antivirals | FMDV antiviral cell-based qHTS | Potency, µM (titrated, usually from 57.9 µM), inactives show at the top dose activity change, negative = inhibition, hits mostly inhibitors | actives 1.2% (n = 410,000) | AID 1159524, 2015; calls by dose curve; tested in HEK293T cells; also: read-out not given here; nearly all actives have a fitted effect of over 45% in size
MARV entry inh: qHTS for inhibitors of binding or entry into cells for Marburg Virus. Marburg virus pseudotyped entry inhibition, cell reporter. Potency, µM (top dose mostly 37.8 µM), for inactives: top-dose activity change, negative = inhibition, usual class: inhibitors. actives 1.8% (n = 300,000). AID 540276, 2011; calls by dose curve; tested in HEK293 cells
Sm TGR inh: qHTS Assay for the Inhibitors of Schistosoma Mansoni Peroxiredoxins | Schistosoma mansoni thioredoxin glutathione reductase (TGR), Q962Y6 | purified TGR, DTNB reduction, TNB absorbance 405 nm | Potency, µM (top dose mostly 114 µM), inactives show top-dose activity change, negative = inhibition, most hits filed as inhibitors | actives 3% (n = 360,000) | AID 485364, 2010; also: nearly all actives have a fitted effect of over 60% in size
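First, TGR (20 nM dispensed) and NADPH were mixed with compound. Second, a 15 min room-temperature incubation followed. Third, further NADPH and then DTNB were added to start the reaction. Finally, TNB absorbance was monitored kinetically.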
HCV inh: qHTS Assay for Inhibitors of Hepatitis C Virus (HCV) | Huh7.5.1 HCVcc-Cre infection, luciferase reporter, 44 h | actives 3.4% (n = 340,000) | Potency, µM (highest dose often 41.8 µM), inactives show at the top dose activity change, negative = inhibition, actives largely listed as inhibitors | AID 651820, 2012
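Antiviral activity was scored by luciferase reporter output from cells infected with HCVcc-Cre (~0.5 moi) in presence of compound, 44 h infection period, cells seeded 1,000/well 4 h prior.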
An asterisk follows results filed as active; ? = inconclusive; nt = not tested or not shown; [ ] = remark or other dose. Hits are enriched below; roughly 7.2% of the tested compounds scored in any of these assays. Unless noted, calls follow the shape of the dose curve; as a rule, active = well fitted curve in the direction sought with a large enough effect; inconclusive = small, poorly fitted or top-dose-only effect, or another doubt; inactive = no such curve, though single readings can be large; an effect the other way counts as inactive or inconclusive. % is scaled to controls: 0 for no effect and ±100 for the full control effect; potency is read from the fitted curve at half-maximal effect.

SMILES | Lassa entry inh | RE007 growth inh | FMDV inh | MARV entry inh | Sm TGR inh | HCV inh
CC(C)C[C@H]1C(=O)N2CCC[C@H]2[C@]2(O)O[C@](NC(=O)C3C=C4c5cccc6[nH]c(Br)c(c56)C[C@H]4N(C)C3)(C(C)C)C(=O)N12 (some centres not stated) | nt | -6%[18.4 µM] | ? | nt | nt | ?
Oc1ccccc1N1CCN(C(=S)Nc2ccc(SC(F)F)cc2)CC1 | 5µM* | 4% | ? | ? | 2% | ?
COc1ccc(-n2nnnc2C2c3ccccc3C(=O)N2C2CCN(Cc3ccccc3)CC2)cc1 (configuration not stated) | nt | -27% | -14% | nt | nt | nt
COCCn1c(=O)c(-c2ccc(F)cc2)nc2cnc(N(C)C)nc21 | nt | nt | -2% | nt | nt | nt
COc1ccc(OC)c(S(=O)(=O)N2CC=C(c3c(C)n(CC(=O)N4CCCC4)c4ccccc34)CC2)c1 | -5%[46.1 µM] | nt | -23% | 4%[46.1 µM] | -35% | nt
COc1ccc(/C=N/Nc2cc(C)nc3c(C)cccc23)cc1 | nt | 4% | 24% | nt | 17% | 13µM*
CCO[C@H]1c2c(ccc3ccc(=O)oc23)OC(C)(C)[C@@H]1O | nt | 10% | -18% | nt | 0% | 2.8µM*
Cc1ccnc(NC(=O)c2ccc([N+](=O)[O-])s2)c1 | nt | ? | 58% | nt | -45% | 3.5µM*
Cc1ccccc1NCC(=O)Nc1cc(S(=O)(=O)N2CCCCC2)ccc1C | nt | 14% | 3% | nt | -1% | -30%
COC1OC(COC(=O)c2ccccc2)C(OC(=O)c2ccccc2)C1OC(=O)c1ccccc1 (configuration not stated) | nt | 5% | -20% | nt | 0% | -1%
O=C(CP(=O)(c1ccccc1)c1ccccc1)N/N=C/c1cc(Br)cc(Br)c1O | 2.8µM* | 14% | -3% | ? | -32% | ?
Cc1ccc(S(=O)(=O)N2C3CCCCC3O[C@H]2CC(=O)OCc2ccccc2)cc1 (some centres not stated) | nt | -18% | 36% | nt | nt | nt
CCOc1ccc(N2C(=O)CC(N3CCN(c4ccc(Cl)cc4)CC3)C2=O)cc1 (configuration not stated) | nt | -2% | -5% | nt | 3.2µM* | 5%
CCCCN(CC)C(=O)Cn1nc(C)c2c(C)n(-c3ccccc3)nc2c1=O | 10%[46.1 µM] | nt | -13% | nt | 2% | nt
Cc1cccc2cc3c(N)c(C(=O)Nc4ccc(N5CCOCC5)cc4)sc3nc12 | 13µM* | -21% | nt | ? | 9% | 4µM*
Cc1cc(C(=O)COC(=O)C2=NNC(=O)CC2)c(C)n1-c1ccccc1 | -12% | 9% | ? | 6% | 1% | 20%
O=C(CCN1CCN(c2ccccc2)CC1)c1ccc(Br)cc1 | nt | ? | -3% | nt | 0% | 11%
N#Cc1ccc(C(=O)CN2CCN(c3ccccc3)CC2)cc1 | -7% | -18% | -3% | -7%[46.1 µM] | 7.1µM* | -4%
Oc1c(C=NCc2ccccc2)sc2ccccc12 | -15% | -27% | 23% | 2%[46.1 µM] | 4%[57.1 µM] | -8%
COc1ccc(Nc2nc(Nc3ccc(OC)cc3)nc(-n3[nH]c(=O)c(C)c3C)n2)cc1 | -16% | 4% | -17% | ? | -1% | 10µM*
CCCNC(=O)CCNS(=O)(=O)c1ccc2c(c1)c(=O)n(C)c(=O)n2C | -2%[46.1 µM] | nt | -18% | 9%[46.1 µM] | 9% | nt
COCCN1CCn2c(nc3cc(NC(=O)c4ccc(OC)cc4)ccc32)C1 | 1% | 0% | -12% | 3% | 16µM* | 1%
O=C1[C@H]2[C@H]3[C@H](O)[C@H](O)C/C(=N/OC[C@@H](O)COCc4ccco4)[C@@H]3CC[C@@H]2C(=O)N1C[C@@H]1CCCO1 | nt | nt | nt | 4%[14.2 µM] | nt | nt
Cc1c(Cl)cccc1NC(=S)N1CCCN(Cc2ccc(F)cc2)C1 | 21%[46.1 µM] | -11% | -11% | 4µM* | -4% | -20%
Cc1cccc(C)c1NC(=O)CCCSc1nnc(-c2ccc(Cl)cc2)n1-c1ccccc1 | ? | -4% | 14µM* | ? | -7% | ?
CCOc1ccc(C(c2nnnn2Cc2ccccc2)N2CCN(C(=O)c3ccco3)CC2)cc1 (configuration not stated) | ? | -16% | -17% | -25% | nt | 5%
COCCn1c(SCC(=O)Nc2nc(C)c(Cl)cc2Cl)nc2ccccc21 | 23µM* | 9% | -2% | ? | 0% | -22%

Screens as filed in PubChem BioAssay.
